Data published in PubChem BioAssay (NCATS).
Records with an inconclusive call do not appear. Active and inactive are the calls of the source. Calls come from the whole dose curve; as a rule, active = well fitted cell-killing curve with a large enough effect; inconclusive = small, poorly fitted or top-dose-only effect, or effect the other way; inactive = flat fitted curve, though single readings scatter.

Test: qHTS assay for cell viability of the p53RE-bla HCT-116 cell line (AID 743292); note: nearly all actives have a fitted effect of over 55% in size
Settings: p53RE-bla HCT-116 viability, ATP luminescence, 16 h; series mostly up to 95 µM; activity change, negative = cytotoxicity: at the top concentration
Excerpt: U.S. Tox21 Program National Center for Advancing Translational Sciences [NCATS] NIH Chemical Genomics Center [NCGC] U.S. Environmental Protection Agency [EPA] National Institutes of Environmental Health Sciences [NIEHS] National Toxicology Program [NTP] U.S. Food and Drug Administration [FDA] Tox21 Assay Overview: The CellTiter-Glo Luminescent Cell Viability Assay (Promega, Madison, WI) is a homogeneous method to determine the number of viable cells in culture based on quantitation of the ATP present, which signals the presence of metabolically active cells. This cell viability assay was used to screen environmental chemicals in the CellSensor p53RE-bla HCT-116 cell line (Invitrogen).
Tox21 Assay Protocol Summary: Cell viability after compound treatment was measured using a luciferase-coupled ATP quantitation assay (CellTiter-Glo viability assay, Promega, Madison, WI) in CellSensor p53RE-bla HCT-116 cell line (Invitrogen). Total intracellular ATP content corresponds to the number of metabolically competent cells after compound treatment. The cells were dispensed at 4,000 cells/5 uL/well in 1,536-well white/solid bottom assay plates using a Flying Reagent Dispenser (Aurora Discovery, San Diego, CA). The cells were incubated for 5 h at 37 C, followed by the addition of 23 nL of compounds dissolved in DMSO, positive controls or DMSO only using a pintool work station (Kalypsys, San Diego, CA). The assay plates were incubated for 16 h at 37 C, followed by the addition of 5 uL/well of CellTiter-Glo reagent. After 30 min incubation at room temperature, the luminescence intensity of the plates was measured using a ViewLux plate reader (PerkinElmer, Shelton, CT).
% is set by controls: 0 for no effect and ±100 for the full control effect; potency is the fitted concentration of half-maximal effect.

| Structure (SMILES) | Potency | activity change, negative = cytotoxicity |
| --- | --- | --- |
| C[C@@H]1CC[C@@]2(OC1)O[C@H]1[C@@H](O)[C@H]3[C@@H]4CC[C@H]5C[C@@H](O[C@@H]6O[C@H](CO)[C@H](O[C@@H]7O[C@H](CO)[C@@H](O)[C@H](O[C@@H]8OC[C@@H](O)[C@H](O)[C@H]8O)[C@H]7O[C@@H]7O[C@H](CO)[C@@H](O)[C@H](O[C@@H]8O[C@H](CO)[C@@H](O)[C@H](O)[C@H]8O)[C@H]7O)[C@H](O)[C@H]6O)[C@H](O)C[C@]5(C)[C@H]4CC[C@]3(C)[C@H]1[C@@H]2C | 35.5 µM (active) | – |
| O=[N+]([O-])Nc1nccn1Cc1ccc(Cl)nc1 | – | -15.7% (inactive) |
| CC(C)N1C(=O)N(c2ccccc2)CSC1=NC(C)(C)C | – | -20.8% (inactive) |
| CN1COCN(Cc2cnc(Cl)s2)/C1=N\[N+](=O)[O-] | – | -7.81% (inactive) |
| CC[C@H](C)[C@H]1O[C@]2(C=C[C@@H]1C)C[C@@H]1C[C@@H](C/C=C(\C)[C@@H](O[C@H]3C[C@H](OC)[C@@H](O[C@H]4C[C@H](OC)[C@@H](NC)[C@H](C)O4)[C@H](C)O3)[C@@H](C)/C=C/C=C3\CO[C@@H]4[C@H](O)C(C)=C[C@@H](C(=O)O1)[C@]34O)O2 | 28.2 µM (active) | – |
| CSC1=N[C@@](C)(c2ccccc2)C(=O)N1Nc1ccccc1 | – | -21.2% (inactive) |
| CCCCC(C#N)(Cn1cncn1)c1ccc(Cl)cc1 (stereo not given) | inactive | – |
| CCOP(=O)(OCC)OC(Cl)C(Cl)(Cl)Cl (stereo not given) | – | 6.12% (inactive) |
| c1ccc2cc3c(cc2c1)-c1cccc2cccc-3c12 | inactive | – |
| CC(C)[C@H](C(=O)O[C@H](C#N)c1cccc(Oc2ccccc2)c1)c1ccc(Cl)cc1 | – | -17.5% (inactive) |
| O=P(O)(O)CCCl | inactive | – |
| C[Si](Cn1cncn1)(c1ccc(F)cc1)c1ccc(F)cc1 | – | 1.36% (inactive) |
| CNC(=O)Oc1ccc(N(C)C)c(C)c1 | – | -0.791% (inactive) |
| O=C1c2ccccc2C(=O)C1C(=O)C(c1ccccc1)c1ccc(Cl)cc1 (stereo not given) | – | -7.49% (inactive) |
| CC(C)(C)C(O)C(Oc1ccc(-c2ccccc2)cc1)n1cncn1 (stereo not given) | – | -11% (inactive) |
| Clc1ccc([C@]2(Cn3cncn3)C[C@H](Br)CO2)c(Cl)c1 | inactive | – |
| CC(C1CC1)C(O)(Cn1cncn1)c1ccc(Cl)cc1 (stereo not given) | – | -10.8% (inactive) |
| Brc1c(Br)c(Br)c(Br)c(Br)c1Br | – | 8.62% (inactive) |
| N#Cc1cc(I)c(O)c(I)c1 | – | -17.7% (inactive) |
| C1=Cc2cccc3cccc1c23 | – | -4.6% (inactive) |

| Structure (SMILES) | Potency | activity change, negative = cytotoxicity |
| --- | --- | --- |
| COc1cnc(OC)n2nc(NS(=O)(=O)c3c(OCC(F)F)cccc3C(F)(F)F)nc12 | – | -5.5% (inactive) |
| C/C(=N\C(N)=O)N(C)Cc1ccc(Cl)nc1 | – | -8.94% (inactive) |
| CCC(C)n1c(=O)[nH]c(C)c(Br)c1=O (stereo not given) | – | -8.7% (inactive) |
| COP(=O)(NC(C)=O)SC (stereo not given) | – | 0.262% (inactive) |
| CC(=NC#N)N(C)Cc1ccc(Cl)nc1 | – | 8.91% (inactive) |
| CCC[CH2][Sn]([CH2]CCC)([O]C(C)=O)[O]C(C)=O | – | -10.7% (inactive) |
| CCNC(=O)NC(=O)/C(C#N)=N/OC | – | 6.88% (inactive) |
| C#CCO | – | 12.8% (inactive) |
| CCCSC(=O)N(CCC)CCC | – | 0.423% (inactive) |
| CON(C)C(=O)Nc1ccc(Cl)c(Cl)c1 | – | -12.8% (inactive) |
| CCC/C(=N\OCC)C1=C(O)CC(CC(C)SCC)CC1=O (stereo not given) | – | 7.33% (inactive) |
| CCCCC(CC)C(=O)Cl (stereo not given) | – | 4.86% (inactive) |
| CCCCC(CC)COC(=O)Cl (stereo not given) | – | -0.0511% (inactive) |
| CCOP(=S)(OCC)Oc1ncn(-c2ccccc2)n1 | – | -5.69% (inactive) |
| O=CNC(N1CCN(C(NC=O)C(Cl)(Cl)Cl)CC1)C(Cl)(Cl)Cl (stereo not given) | – | -7.58% (inactive) |
| CCNc1nc(NCC)nc(SC)n1 | – | -13.5% (inactive) |
| COP(=O)(OC)Oc1ccc([N+](=O)[O-])cc1 | – | -2.04% (inactive) |
| ClC1=C(Cl)C2(Cl)C3C(Cl)C(Cl)CC3C1(Cl)C2(Cl)Cl (stereo not given) | 50.1 µM (active) | – |
| COc1cc(Cl)c(OC)cc1Cl | – | -3.33% (inactive) |
| CCCCNC(=O)OCC#CI | – | -12.5% (inactive) |
